For nine molecules, growth results are on record in PubChem BioAssay (NCI).

Holding throughout (assay): NCI-60 one-dose screen, 48 h (100 = growth as untreated, 0 = no growth, -100 = all killed)
One experiment relates to SR leukemia. The following applies: 10 µM unless noted.
The next experiment relates to RPMI-8226 leukemia. The following applies: 10 µM unless noted.
For the next experiment, the system named is OVCAR-8 ovarian. The note with it: 10 µM unless noted.
Another experiment has as its system OVCAR-5 ovarian. The note with it: 10 µM unless noted.
Another experiment has as its system OVCAR-4 ovarian. The following applies: 10 µM unless noted.
In a further experiment the test system is SK-OV-3 ovarian. The following applies: 10 µM unless noted.
Another experiment deals with IGROV1 ovarian. The note with it: 10 µM unless noted.
The next experiment deals with OVCAR-3 ovarian. The following applies: 10 µM unless noted.
For another experiment, the system named is HS 578T breast. The following applies: 10 µM.
The next experiment deals with NCI/ADR-RES ovarian. The note with it: 10 µM unless noted.
The test system of a further experiment is T-47D breast. The note with it: 10 µM unless noted.
The next experiment concerns BT-549 breast. The note with it: 10 µM unless noted.
A further experiment relates to MDA-MB-435 melanoma. The note with it: 10 µM unless noted.
A further experiment concerns SW-620 colon. The following applies: 10 µM unless noted.
For a further experiment, the system named is MCF7 breast. The note with it: 10 µM unless noted.
Another experiment concerns HCT-116 colon. The note with it: 10 µM unless noted.
A further experiment relates to HCC-2998 colon. The following applies: 10 µM unless noted.
Another experiment has as its system KM12 colon. The note with it: 10 µM unless noted.

This is part of a sample that, as a whole, favours compounds with a hit. Of some 83,000 tested, about 20% had one in any assay.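 For each line, cells grew in 96-well plates with the test compound present at a single concentration for 48 hours.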 Values without a mark were called inactive. Calls of active or inactive are those of the source. The calls were made as follows: active = growth percent below 10; inactive = the rest.

Take `FC(F)(F)c1ccc(/C=N/Nc2nnc3n2N=C(c2ccc(Cl)cc2)CS3)cc1`: the growth was 79.7% with SR leukemia; 85.1% with RPMI-8226 leukemia; 19.9% in the experiment on OVCAR-8 ovarian; 92.7% in the experiment on OVCAR-5 ovarian; 17.4% in the experiment with OVCAR-4 ovarian; 40.8% in the experiment on SK-OV-3 ovarian. The growth in the experiment on IGROV1 ovarian was 49.2%; in the experiment with OVCAR-3 ovarian, 46.7%; in the experiment on HS 578T breast, 8.3% (active); in the experiment on NCI/ADR-RES ovarian, 47.4%; with T-47D breast, 65.5%; with BT-549 breast, 58.2%. The growth in the experiment with MDA-MB-435 melanoma was 70.8%; in the experiment with SW-620 colon it was 77.6%; in the experiment on MCF7 breast it was 61.2%; with HCT-116 colon it was 32.8%; in the experiment with HCC-2998 colon it was 98.7%.
Consider `O=c1[nH]cnc2nc[nH]c12`, for which the growth in the experiment on SR leukemia is 48.8%; in the experiment with RPMI-8226 leukemia it was 93.5%; with OVCAR-8 ovarian, 76.9%; in the experiment with OVCAR-5 ovarian, 98.5%; with OVCAR-4 ovarian it was 94.5%; in the experiment with SK-OV-3 ovarian it was 121%. Further, the growth was 109% in the experiment on IGROV1 ovarian; 174% in the experiment on OVCAR-3 ovarian; 123% with HS 578T breast; 97.8% in the experiment on NCI/ADR-RES ovarian; 111% with T-47D breast; 105% with BT-549 breast. Besides, the growth in the experiment with MDA-MB-435 melanoma is 93.5%; in the experiment with SW-620 colon, 105%; with MCF7 breast, 95.4%; in the experiment with HCT-116 colon, 98.1%; in the experiment with HCC-2998 colon it was 101%; in the experiment on KM12 colon, 196%.
In the case of `O=C(O)/C=C(\c1nc2ccc([N+](=O)[O-])cc2[nH]1)c1cc(Cl)ccc1O`, the growth is 29.6% with SR leukemia; -15.7% (active) with RPMI-8226 leukemia; 24.5% in the experiment with OVCAR-8 ovarian; 87.1% in the experiment on OVCAR-5 ovarian; 8.51% (active) in the experiment on OVCAR-4 ovarian; 29.9% with SK-OV-3 ovarian. The growth in the experiment with IGROV1 ovarian was 25.7%; in the experiment with OVCAR-3 ovarian, -16% (active); in the experiment on HS 578T breast, 45.9%; in the experiment with NCI/ADR-RES ovarian, 17.7%; in the experiment on T-47D breast, 5.42% (active); in the experiment on BT-549 breast, 8.6% (active). Further, the growth in the experiment with MDA-MB-435 melanoma was 20.5%; in the experiment on SW-620 colon it was 28.6%; with MCF7 breast, 13.4%; with HCT-116 colon, 8.05% (active); with HCC-2998 colon, 27.8%; in the experiment with KM12 colon, 21.3%.
As to `Cc1cc(-c2nnc(/C=C/c3ccc4c(c3)OCO4)o2)n[nH]1`, the growth in the experiment with SR leukemia was 18.7%; in the experiment with RPMI-8226 leukemia, 66.5%; with OVCAR-8 ovarian, 91.5%; with OVCAR-5 ovarian it was 92.2%; in the experiment with OVCAR-4 ovarian it was 96.8%; in the experiment with SK-OV-3 ovarian it was 80.6%. Moreover, the growth was 40.7% with IGROV1 ovarian; 63.4% in the experiment on OVCAR-3 ovarian; 80% in the experiment on HS 578T breast; 31.3% in the experiment on NCI/ADR-RES ovarian; 60.9% in the experiment on T-47D breast; 35.1% in the experiment on BT-549 breast. For the same molecule, the growth in the experiment with MDA-MB-435 melanoma was -25.4% (active); with SW-620 colon it was 25.5%; in the experiment with MCF7 breast it was 31.7%; in the experiment with HCT-116 colon, 48.1%; in the experiment with HCC-2998 colon it was 75.8%.
Turning to `COc1ccc(Sc2[nH]c(C=O)c3ccccc23)cc1`, the growth in the experiment with SR leukemia is 16.6%; with RPMI-8226 leukemia, -17.3% (active); with OVCAR-8 ovarian it was 69.3%; in the experiment with OVCAR-5 ovarian it was 28.5%; with OVCAR-4 ovarian, 60.3%; with SK-OV-3 ovarian, 47.7%. The growth was 73.1% with IGROV1 ovarian; 65.7% in the experiment with OVCAR-3 ovarian; 54.4% with HS 578T breast; 46.8% in the experiment with NCI/ADR-RES ovarian; 57.2% with T-47D breast; -7.47% (active) with BT-549 breast. Also, the growth with MDA-MB-435 melanoma is -0.922% (active); in the experiment on SW-620 colon, 16.1%; in the experiment on MCF7 breast, 57.8%; with HCT-116 colon, 61.1%; with HCC-2998 colon, 16.3%.
Consider `NNC(=O)Cc1ccccc1`, for which the growth is 88.9% in the experiment with SR leukemia; 88.4% with RPMI-8226 leukemia; 87.6% in the experiment with OVCAR-8 ovarian; 77.1% in the experiment with OVCAR-5 ovarian; 97.4% in the experiment on OVCAR-4 ovarian; 78.4% in the experiment with SK-OV-3 ovarian. In addition, the growth in the experiment on IGROV1 ovarian was 97.5%; in the experiment with OVCAR-3 ovarian, 96%; in the experiment with HS 578T breast it was 95.7%; in the experiment with NCI/ADR-RES ovarian, 72.2%; in the experiment on T-47D breast it was 85%; with BT-549 breast it was 108%. In addition, the growth with MDA-MB-435 melanoma was 83.7%; in the experiment with SW-620 colon, 86.2%; in the experiment with MCF7 breast, 91.5%; with HCT-116 colon, 90.6%; with HCC-2998 colon it was 102%.
As to `COc1ccc2c(c1)CCCC21C(=O)Nc2c(Cl)cccc21` (configuration not stated), the growth with SR leukemia is 29.6%; with RPMI-8226 leukemia it was 82.9%; in the experiment with OVCAR-8 ovarian, 84.6%; with OVCAR-5 ovarian it was 92.9%; in the experiment with OVCAR-4 ovarian it was 96.1%; in the experiment on SK-OV-3 ovarian, 71.9%. The growth in the experiment on IGROV1 ovarian was 88.5%; in the experiment on OVCAR-3 ovarian, 76.3%; in the experiment with HS 578T breast it was 85.8%; with NCI/ADR-RES ovarian, 18.3%; in the experiment on T-47D breast it was 87.6%; in the experiment with BT-549 breast it was 91%. The growth in the experiment with MDA-MB-435 melanoma was -11.8% (active); in the experiment on SW-620 colon, 42.8%; with MCF7 breast, 81.8%; in the experiment on HCT-116 colon, 49.5%; in the experiment with HCC-2998 colon, 88.3%; in the experiment with KM12 colon, 61.3%.
As to `CN1CCN(Cc2ccc(NC(=O)c3cncc(C#Cc4cnc5cccnn45)c3)cc2C(F)(F)F)CC1`, the growth in the experiment with SR leukemia is 5.44% (active); with RPMI-8226 leukemia, -20.1% (active); with OVCAR-8 ovarian it was 5.17% (active); with OVCAR-5 ovarian it was 12.7%; with OVCAR-4 ovarian it was -21.7% (active); with SK-OV-3 ovarian it was 7.64% (active). Further, the growth is 5.12% (active) with IGROV1 ovarian; 1.49% (active) in the experiment on OVCAR-3 ovarian; -17.3% (active) in the experiment on HS 578T breast; 18.3% in the experiment with NCI/ADR-RES ovarian; 30.7% with T-47D breast; 6.96% (active) in the experiment with BT-549 breast. Also, the growth in the experiment on MDA-MB-435 melanoma was 1.81% (active); with SW-620 colon, -3.38% (active); in the experiment with MCF7 breast, 3.61% (active); in the experiment with HCT-116 colon, 3.88% (active); with HCC-2998 colon it was 9.55% (active).
Consider `Cc1[nH]nc2ccc3nc(-c4ccc5[nH]ncc5c4)c4c(c3c12)CCCC4`, for which the growth was 1.09% (active) with SR leukemia; 13% in the experiment with RPMI-8226 leukemia; 28.2% with OVCAR-8 ovarian; 46.6% with OVCAR-5 ovarian; 38.4% in the experiment on OVCAR-4 ovarian; -19.6% (active) with SK-OV-3 ovarian. The growth in the experiment with IGROV1 ovarian was 11.9%; in the experiment on OVCAR-3 ovarian, 32.8%; in the experiment on HS 578T breast, -6.38% (active); in the experiment with NCI/ADR-RES ovarian it was 40%; in the experiment on T-47D breast it was 24.1%; in the experiment on BT-549 breast it was 18.5%. Also, the growth with MDA-MB-435 melanoma was 3.38% (active); with SW-620 colon, 6.74% (active); with MCF7 breast it was 28%; with HCT-116 colon, 6.66% (active); with HCC-2998 colon, 45.2%; with KM12 colon, 12.6%.
